# Only some compounds are listed: those with a hit (about 16% of all), similar ones and a draw of the others.
# miR-21 act: qHTS Assay for Modulators of miRNAs and/orActivators of miR-21. HeLa miR-21 FLuc reporter, luciferase, 48 h. Potency, µM (top dose mostly 38.3 µM), inactives show top-dose activity change, positive = activation, usual class: activators. 340,000 tested, under 10 active;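 also: % of control where 0% means no effect; miR-21 action dims this reporter so a rising signal means less miR-21 action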
#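 Luminescence from a firefly luciferase reporter carrying a miR-21 binding site downstream, stably expressed under a CMV promoter in HeLa cells that make miR-21 endogenously, reports miRNA modulation after 48 h compound exposure up to approximately 40uM final.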
# TDP1 cell noCPT: qHTS for Inhibitors of human tyrosyl-DNA phosphodiesterase 1 (TDP1): qHTS in cells in absence of CPT; DT40 Tdp1-/- hTDP1 cells, no CPT, ATP luminescence, 48 h; Potency, µM (top dose mostly 46.2 µM), for the others: at the highest dose activity change, negative = growth inhibition, most hits filed as inhibitors; 420,000 tested, 15% active; AID 686978, 2013; also: potency is read from the fitted curve at half-maximal effect; % is scaled to controls: 0 for no effect and ±100 for the full control effect; nearly all actives have a fitted effect of over 55% in size
#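 Readout: luminescence from CellTiter-Glo after 30 min in the dark at RT. Cells: DT40 Tdp1-/- with stable hTDP1, 400/well. Exposure: compounds alone, ≥48 hr, 37 °C.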
# uPA surface inh: qHTS for Inhibitors of Cell Surface uPA Generation. cell surface uPA generation assay, qHTS. Potency, µM (series often up to 38.3 µM), without a hit: at the top dose activity change, negative = inhibition, most hits filed as inhibitors. 330,000 tested, 0.31% active. AID 540303, 2011; active = well fitted inhibition curve with a large enough effect; inconclusive = small, poorly fitted or top-dose-only effect; inactive = no such curve, though single readings can be large or run the other way; tested in mouse RAW 264.7 cells; also: potency is read from the fitted curve at half-maximal effect; % is scaled to controls: 0 for no effect and ±100 for the full control effect; nearly all actives have a fitted effect of over 55% in size
# TDP1 block: qHTS Assay for Inhibitors of Tyrosyl-DNA Phosphodiesterase (TDP1) | 350,000 tested, 0.28% active | Potency, µM (highest dose often 130 µM), inactives show top-dose activity change, negative = inhibition, hits mostly inhibitors | recombinant TDP1, AlphaScreen DNA substrate cleavage; also: potency is read from the fitted curve at half-maximal effect; % is scaled to controls: 0 for no effect and ±100 for the full control effect; nearly all actives have a fitted effect of over 40% in size
# Target sequence (Q9NUW8 whole entry, looked up): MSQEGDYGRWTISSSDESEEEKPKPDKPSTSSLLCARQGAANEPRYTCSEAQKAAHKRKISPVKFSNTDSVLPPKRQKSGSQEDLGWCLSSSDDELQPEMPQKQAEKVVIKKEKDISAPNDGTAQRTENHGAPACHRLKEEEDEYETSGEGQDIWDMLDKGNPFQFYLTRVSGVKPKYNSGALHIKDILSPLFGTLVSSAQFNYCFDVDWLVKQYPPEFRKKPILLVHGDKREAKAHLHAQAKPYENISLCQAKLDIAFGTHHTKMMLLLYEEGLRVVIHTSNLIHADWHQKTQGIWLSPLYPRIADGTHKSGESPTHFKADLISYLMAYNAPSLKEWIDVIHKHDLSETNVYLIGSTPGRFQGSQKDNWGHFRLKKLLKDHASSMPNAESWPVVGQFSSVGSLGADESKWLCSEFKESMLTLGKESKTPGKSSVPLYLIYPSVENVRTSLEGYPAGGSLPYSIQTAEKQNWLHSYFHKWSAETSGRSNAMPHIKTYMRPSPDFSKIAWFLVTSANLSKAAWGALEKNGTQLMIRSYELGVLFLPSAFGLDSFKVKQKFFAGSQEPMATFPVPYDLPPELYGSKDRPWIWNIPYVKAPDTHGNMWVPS
#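 Compounds were preincubated with Tdp1 (1 nM final) for 15 min at room temperature before substrate (15 nM final) started a 5 min reaction; beads (10 ug/ml final) were then added for 10 min before AlphaScreen detection.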
# DT40 TDP1 CPT: qHTS for Inhibitors of human tyrosyl-DNA phosphodiesterase 1 (TDP1): qHTS in cells in presence of CPT | chicken DT40 Tdp1-/-;hTDP1 cells + 20 nM CPT, ATP luminescence, 48 h | Potency, µM (top dose mostly 46.2 µM), for inactives: at the top dose activity change, negative = growth inhibition, hits mostly inhibitors | 420,000 tested, 12% active; also: potency is read from the fitted curve at half-maximal effect; % is scaled to controls: 0 for no effect and ±100 for the full control effect; nearly all actives have a fitted effect of over 55% in size
#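 Chicken DT40 Tdp1-/- cells stably complemented with human TDP1 were seeded at 400 cells/well in medium containing 20 nM camptothecin, exposed to pin-transferred compounds, and grown at 37 °C for at least 48 hr. Viability was read as ATP luminescence.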
# * = called active by the depositor; ? = inconclusive; . = not tested or not shown; ! = not active in a repeat; [ ] = dose if it differs, or a comment. Unless noted, calls follow the shape of the dose curve; as a rule, active = well fitted curve in the direction sought with a large enough effect; inconclusive = small, poorly fitted or top-dose-only effect, or another doubt; inactive = no such curve, though single readings can be large; an effect the other way counts as inactive or inconclusive.
SMILES,miR-21 act,TDP1 cell noCPT,uPA surface inh,TDP1 block,DT40 TDP1 CPT
Cc1cccc(N2C(=O)NC(=O)/C(=C\c3cccn3-c3ccc(Cl)cc3)C2=O)c1,9%,21µM*,-8%,0%,10µM*
C[C@H](CO)N1C[C@H](C)[C@@H](CN(C)S(=O)(=O)c2cccs2)Oc2ccc(NC(=O)Nc3ccc(C(F)(F)F)cc3)cc2C1=O,.,18µM*,?,0%,16µM*
C[N+]1(CCF)[C@@H]2CC[C@H]1CC(OC(=O)C(O)(c1ccccc1)c1ccccc1)C2 (stereo partly specified),.,-2%,.,.,11%
CCCCn1nc(C)c(C(=O)O)c1Cl,2%,-7%,14%,2%,5%
CNC(=O)Oc1ccc2c(c1)[C@@]1(C)CCN(C)[C@@H]1N2C,.,-20%,.,-3%[56.1 µM],-9%
CN1CCC(C)(O)C2CCCCC21 (stereo unspecified),0%,-3%,1%,-1%,10%
c1ccc(CNc2c3c(nc4ccccc24)CCC3)cc1,?,15µM*,-4%,.,?
CC(C)OC(=O)Nc1ccc(N=C(N)N[N+](=O)[O-])cc1,1%,-4%,4%,-3%,-4%
Cc1cccc(C)c1NC(=O)Cn1c(=O)n(CC2CCC(C(=O)NCCc3ccccc3)CC2)c(=O)c2ccccc21 (stereo unspecified),-4%,?,.,0%,?
COC(=O)CC1(CC(=O)OC)C(=O)N(c2ccccc2)C(=O)N(c2ccccc2)C1=O,-11%,-26%,2%,.,13%
CC(=O)O[C@H]1C[C@@H]2CC[C@@H]3[C@H](CC[C@]4(C)C(=O)CC[C@@H]34)[C@@]2(C)C[C@@H]1OC(C)=O,.,?,-7%,.,23µM*
CC(C)(OO)c1ccccc1,.,.,.,6%,.
CCCC/C=C/[C@@H](NP(=O)(c1ccccc1)c1ccccc1)c1ccccc1OC,.,.,.,4%,.
COc1ccc(NC(=O)Nc2cccc3c2O[C@H](CN(C)C(=O)NC2CCCCC2)[C@@H](C)CN([C@H](C)CO)C3=O)cc1,.,?,-16%,0%,?
CC1(C)Cc2c(sc3nc4n(-c5ccccc5)c(=O)c(CCC(=O)O)nn4c(=O)c23)CO1,-2%,-29%,-8%,10%,?
CCOc1cc2c(cc1OCC)-n1cccc1C(c1ccc(OC(F)F)cc1)NC2 (stereo unspecified),12%,18µM*,-1%,.,?
CCCCCN=C(N)N/N=C/c1c[nH]c2ccc(OC)cc12,.,2.6µM*,?,-5%[56.1 µM],2.9µM*
CCOc1ccc(NCc2cccn2-c2nnc(N3CCC(C(=O)NCc4ccc(C)cc4)CC3)s2)cc1,17%,7.3µM*,.,5%,9.2µM*
Clc1ccc(COC(Cn2ccnc2)c2ccc(Cl)cc2Cl)cc1 (stereo unspecified),27%,21µM*,?,11%,23µM*
O=C1Nc2ccc(Br)cc2C(c2ccc(Cl)cc2)=NC1O (stereo unspecified),-6%,-16%,9%,.,3%
COc1cccc2c1C(=O)c1c(O)c3c(c(O)c1C2=O)C[C@@](O)(C(=O)CO)C[C@@H]3O[C@H]1C[C@H](N)[C@H](O[C@@H]2CCCCO2)[C@H](C)O1,.,0.34µM*,.,.,0.19µM*
CC1CCC(NC(=O)CN2CCN(S(=O)(=O)c3ccc(Br)s3)CC2)CC1 (stereo unspecified),.,16µM*,.,.,16µM*
COc1ccc2cc1Oc1ccc(cc1)C[C@H]1c3cc(c(OC)cc3CCN1C)Oc1c(OC)c(OC)cc3c1[C@@H](C2)N(C)CC3,.,23µM*,-18%,4%,?
CC1=CC[C@@H]2[C@@H](C1)c1c(O)cc(CC#CCCCNS(C)(=O)=O)cc1OC2(C)C,.,.,.,6%,.
Cc1cc(OCC(=O)N[C@@H](Cc2ccccc2)C(=O)O)c2c3c(c(=O)oc2c1)CCC3,4%,-2%,1%,.,-1%
SMILES,miR-21 act,TDP1 cell noCPT,uPA surface inh,TDP1 block,DT40 TDP1 CPT
CN1CCN(C(=O)O[C@H]2c3nccnc3C(=O)N2c2ccc(Cl)cn2)CC1,-20%,14%,1%,5%,10%
COCC1CCCN(C(=O)c2cc(COc3ccc4ncccc4c3)on2)C1 (stereo unspecified),0%,5.8µM*,?,1%,7.3µM*
O=C(Nc1ccc(N2CCCC2)cc1)c1ccccc1[N+](=O)[O-],-13%,?,?,.,?
CN1C[C@H](C(=O)N[C@]2(C)O[C@@]3(O)[C@H]4CCCN4C(=O)[C@H](Cc4ccccc4)N3C2=O)C[C@H]2c3cccc4[nH]cc(c34)C[C@@H]21,.,?,.,18%,?
Cc1nn2c(=O)cc(COC(=O)c3ccccc3NC(=O)c3cccs3)nc2s1,-1%,10µM*,.,-1%,9.2µM*
Cc1cc(OC(=O)c2ccco2)c2c3c(c(=O)oc2c1)CCCC3,9%,10µM*,-6%,3%,12µM*
COc1cccc(-c2nc3c(C#N)c[nH]n3c2NC2CCCCC2)c1OC,-3%,21µM*,.,3%,?
CCCCC/C=C\C/C=C\C/C=C\C/C=C\CCCC(=O)NCCc1ccc(O)c(O)c1,.,.,.,-6%,.
CCCCC[C@@H](O)C1C(=O)OC(C)[C@H](O)/C=C/C=C/C=C/C=C/C=C(\C)C(O)C(O)C(O)C[C@H](O)C[C@H](O)C[C@H](O)C[C@H](O)C[C@@H]1O (stereo partly specified),.,0%,.,.,6%
CC[n+]1c(SC)ccc2cc(OC)ccc21,-3%,16µM*,-8%,0%,?
CN(C)C(=O)Oc1ccc(OC(=O)c2ccccc2)cc1,-17%,-18%,-2%,6%,-19%
CC(=O)c1ccc2c(c1)C1C(Cl)C(Sc3ccccc3[N+](=O)[O-])CC1C(c1ccccc1[N+](=O)[O-])N2 (stereo unspecified),-4%,13µM*,-1%,-3%[56.1 µM],10µM*
O=c1[nH]c2ccccc2n1C1CCN(C(c2ccccc2OC(F)(F)F)c2nnnn2Cc2ccccc2)CC1 (stereo unspecified),.,10µM*,.,.,10µM*
COc1ccc(C(CC(=O)c2ccc3c(c2)OCO3)c2c(O)c3ccccc3oc2=O)cc1OC (stereo unspecified),.,23µM*,.,.,-19%
CN(C)c1ccc(/C=C(\Cl)c2nc3ccccc3s2)cc1,-32%,21µM*,10µM*,-3%,16µM*
COc1ccc2c(c1)OC[C@H]1[C@H]2N2C(=O)c3cc(C)ccc3NC(=O)[C@@]2(C)[C@H]1c1ccccc1,.,?,?,1%,16µM*
Oc1ccc2c3c1O[C@H]1c4oc5ccccc5c4C[C@@]4(O)[C@@H](C2)N(CC2CC2)CC[C@]314,13%,?,10%,.,?
CN(C)c1cccc2c(C#N)ccc(N(C)C)c12,2%,-20%,-4%,-1%,-1%
Cc1cccc(-n2c(C)nc3ccccc3c2=O)c1C,-5%,21µM*,-9%,5%,5.8µM*
NC1CCc2cc(O)c(O)cc2C1 (stereo unspecified),.,13µM*,-1%,12%,21µM*
